# Source: PubChem BioAssay (National Center for Advancing Translational Sciences (NCATS))
# RXFP1 antagonist = RXFP1 (human) relaxin receptor antagonism. Q9HBX9. HEK293-RXFP1, relaxin-stimulated cAMP HTRF, 30 min; hits give low values. activity change, negative = inhibition, % at 57.5 µM. 350,000 tested, 0.59% active;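 active = activity change of -60% or lower, but not beyond a set lower limit; inconclusive = change between -60% and -40%, or beyond the set limit; inactive = change above -40%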; also: % is scaled to controls: 0 for no effect and ±100 for the full control effect
# gsp agonist = gsp mutant agonism; 340,000 tested, 0.13% active; Potency, µM (top dose mostly 76.9 µM), inactives show at the top dose activation (cAMP increase), hits mostly activators; gsp mutant cells, cAMP HTRF, 30 min; active = well fitted activation curve with a large enough effect; inconclusive = small, poorly fitted or top-dose-only effect, or another doubt; inactive = no such curve, though single readings can be large or run the other way; cell line not stated here;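 also: phosphodiesterase inhibitor Ro 20-1724 added with compounds to block cAMP breakdown; potency is read from the fitted curve at half-maximal effect; nearly all actives have a fitted effect of over 60% in size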
#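 Cells stably selected in G418 were plated at 2000/well, grown 16-24 hr, then given compounds in DMSO with the PDE inhibitor […] (300 uM solution added) for 30 min at 37C; cAMP was read by HTRF.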
# RXFP1 agonist = RXFP1 (human) receptor agonism. AID 2676. Q9HBX9. Potency, µM (top dose mostly 57.5 µM), inactives show at the highest dose activation, usual class: activators. 370,000 tested, 0.3% active. HEK293T-RXFP1 cAMP TR-FRET, 30 min; response scale: percent of porcine relaxin response, buffer zero; active = well fitted activation curve with a large enough effect; inconclusive = small, poorly fitted or top-dose-only effect; also: potency is read from the fitted curve at half-maximal effect; % is scaled to controls: 0 for no effect and ±100 for the full control effect; nearly all actives have a fitted effect of over 60% in size
#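 HEK293 cells stably expressing RXFP1, treated 30 min at 37C with compounds plus PDE4 inhibitor Ro 20174; cAMP measured by HTRF TR-FRET. Normalized to buffer and 29 nM porcine relaxin; EC50 by Hill fit.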
# Akt phos inh = blocks phosphorylation of Akt. 360,000 tested, 0.32% active. activity change, % for hits at 50 µM. Neuro2A IGF-stimulated pAkt S473 HTRF, 20 min; hits give low values; in the data active = activity change below about -80%; inconclusive = mostly about -51% to -80%; also: % is scaled to controls: 0 for no effect and ±100 for the full control effect
#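 Neuro2A cells in DMEM with 0.5% FBS, overnight at 37 deg C, given compound at single 50 µM final, then IGF (6 nM final) for 20 min at 37 deg C. Lysed; phospho-Akt Ser473 by HTRF after 24 h, 665/615 ratio.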
# gsp antag = antagonizes gsp, the McCune-Albright syndrome mutation. gsp-mutant cells, cAMP HTRF, 30 min. 340,000 tested, 0.4% active. Potency, µM (doses to about 76.9 µM), for the others: at the top dose activity change, negative = inhibition, most hits filed as inhibitors. AID 624288; calls by dose curve; cell line not stated here;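 also: intracellular cAMP measured with PDE inhibitor Ro 20-1724 present during compound exposure; potency is read from the fitted curve at half-maximal effect; % is scaled to controls: 0 for no effect and ±100 for the full control effect; nearly all actives have a fitted effect of over 65% in size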
#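 Measurement of cellular cAMP by homogeneous time-resolved fluorescence following a 30 min compound exposure at 37C. The PDE inhibitor […] was present throughout; the assay buffer was DPBS with 0.05% BSA and 0.005% Tween 20.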
# ClpP mod = qHTS Assay for Activators of ClpP; purified B. subtilis ClpP, FRET peptide cleavage, 20 min; Potency, µM (series often up to 57.5 µM), without a hit: at the top dose activity change, negative = active; 340,000 tested, 1.9% active; ATP-dependent Clp protease proteolytic subunit (Bacillus subtilis (strain 168)), P80244; active = well fitted falling curve with a large enough effect; inconclusive = small, poorly fitted or top-dose-only effect; inactive = no such curve, though single readings can be large or run the other way; also: potency is read from the fitted curve at half-maximal effect; the source files actives as falling curves though it sought activators and does not explain the sign; nearly all actives have a fitted effect of over 65% in size
# Target sequence (P80244 whole entry, looked up): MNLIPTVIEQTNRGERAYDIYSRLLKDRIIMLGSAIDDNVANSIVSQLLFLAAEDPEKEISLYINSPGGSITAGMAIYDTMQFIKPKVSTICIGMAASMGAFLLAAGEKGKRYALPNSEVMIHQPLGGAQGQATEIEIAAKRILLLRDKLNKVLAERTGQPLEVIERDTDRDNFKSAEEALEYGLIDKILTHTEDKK
#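 Purified B. subtilis ClpP, 10 microg/mL final in Tris/HCl pH8 with KCl, BSA, glycerol and Tween-20, cleaved an Abz/nitrotyrosine-quenched decapeptide. Fluorescence (ex 320, em 430) was read at 0 and 20 min at room temperature. Delta was normalized to 5.8 microM ADEP and DMSO/no-enzyme controls.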
# Starred values were filed as active, the others as inactive; i = inactive; u = inconclusive; x = no result given; ! = a repeat was not active; [ ] = another dose, or the depositor's remark. Compounds with a hit are over-represented: about 2.7% of the library has one in this group of screens.
SMILES,RXFP1 antagonist,gsp agonist,RXFP1 agonist,Akt phos inh,gsp antag,ClpP mod
COc1ccnc(NCc2cccnc2)c1C#N,15.1,11.0%,2.0%,x,0.6%,31.6µM*
O=C(NCc1nnnn1-c1ccc(F)c(F)c1)c1ccc(S(=O)(=O)N2CCOCC2)cc1,-13.9,2.0%,-0.1%,i,14.4%,35.5µM*
Cc1ccc2[nH]cc(C(=O)CN3CCC4(CC3)OCCO4)c2c1,-5.8,-7.9%,0.5%,i,4.6%,-2.9%
COc1cccc2c(=O)c(C(=O)O)c[nH]c12,-2.3,-53.6%,9.3%,i,12.8%,22.4µM*
Cc1ccc(OCC(=O)Nc2ccc(N3CCN(C(=O)c4ccco4)CC3)cc2)cc1C,-34.7,1.2%[15.4 µM],-2.8%,i,44.7µM*,1.8%
CCOC(=O)COc1ccc2c(c1)C(=O)CC1(CCCCC1)O2,2.1,-6.6%,1.1%,x,-14.9%,28.2µM*
COC(=O)c1c(NC(NC(=O)C(C)(C)C)C(Cl)(Cl)Cl)sc2c1CCC2 (stereo not given),-81.4*,u,-1.4%,i,u,0.6%
N#Cc1nc(-c2ccccc2F)oc1N1CCN(C(=O)c2ccco2)CC1,-9.2,-35.9%,9.9%,i,-17.5%,30.7%
C/C(=N\NC(=O)c1ccc(F)cc1)c1cccc(NC(=O)c2ccco2)c1,-2.5,-18.6%,4.0%,-95.5%*,-1.9%,0.0%
Cc1cccc(-c2noc(CCC(=O)Nc3ccccc3)n2)c1,-11.9,-28.1%,0.1%,i,u,0.4%
CCCCNC(=O)c1cc2c(=O)n3cccc(C)c3nc2n(Cc2ccncc2)c1=N,11.2,26.6%,8.6%,i,8.6%,3.55µM*
N#Cc1nc(-c2ccccc2F)oc1N1CCCCC1,3.9,-1.2%,6.0%,i,3.7%,4.4%
CCOC(=O)c1cccc(S(=O)(=O)N(CCO)Cc2cc3cc(OC)c(OC)cc3[nH]c2=O)c1,-15.6,27.8%,3.2%,i,-16.7%,-16.9%
COc1ccc(-c2cc3ccccc3n2CC(O)CN2CCCCC2)cc1 (stereo not given),-8.6,-31.3%,6.1%,i,3.2%,3.2%
O=[N+]([O-])c1ccc(NCCNCCOc2nonc2-c2ccccc2)c([N+](=O)[O-])c1,-6.4,-4.9%[15.4 µM],0.9%,i,-1.5%,15.8µM*
CCCC(C(=O)Nc1ccncc1)c1ccccc1 (stereo not given),-1.7,-6.5%,0.1%,i,7.8%,1.4%
Cc1cc(-c2c(C)[nH]n(-c3ccc(Cl)cc3)c2=O)n(-c2ccc(Cl)cc2)n1,-16.7,-13.7%,0.1%,i,31.6µM*,-1.3%
Cc1cccc(-c2c3c(=O)n(C)c(=O)n(C)c3cn2CCO)c1,11.4,20.4%,0.4%,i,9.4%,28.2µM*
Cc1cccc(-n2c(SCC(N)=O)nc3c(c2=O)C2(CCCC2)Cc2ccccc2-3)c1,x,10µM*,28.9%,i,2.7%,u
CCOc1c(C)cc(-c2ncccc2O)cc1C,15.9,u,2.4%,i,1.4%,28.2µM*
O=C(Nc1ccc(-c2nc3cc(Cl)ccc3c(=O)o2)cc1)c1ccco1,-65.6*,7.2%[15.4 µM],1.1%,i,13.5%,-0.2%
O=C(NCc1cccs1)c1nn(-c2ccccc2)nc1CO,-25.3,x,1.1%,x,x,2.7%
O=c1[nH]c(=S)[nH]c2n[nH]nc12,x,x,x,x,x,-3.0%
COc1ccc(NC(=O)c2ccc(OC(F)F)cc2)cc1Cl,2.6,-21.3%,0.6%,i,-6.2%,25.1µM*
C/C(=N\NC(=O)c1nc2ccccn2c1C)c1cccc([N+](=O)[O-])c1,17.6,26.4%[15.4 µM],28.4%,i,-18.7%,17.8µM*
SMILES,RXFP1 antagonist,gsp agonist,RXFP1 agonist,Akt phos inh,gsp antag,ClpP mod
CC(=O)N1CCc2cc(CNS(=O)(=O)c3ccccc3C(F)(F)F)ccc21,6.1,x,u,x,x,-0.4%
CCOC(=O)c1nn(-c2ccccc2C)c2nc(-c3ccc(C)cc3)c(C#N)c(=O)n12,-16.1,15.2%,3.3%,i,5.6%,35.5µM*
COc1ccc(OC)c(S(=O)(=O)N2CCC(C(=O)Nc3cccc(C)c3C)CC2)c1,19.7,u,4.0%,i,-0.7%,1.5%
CC(C)(C)[C@H]1CCC(=O)N(CCSc2ccc(Br)cc2)CC1,x,x,x,x,x,1.3%
COc1cccc2c1Oc1ncccc1N(c1ccc(C(=O)NCc3ccccc3Cl)s1)C2,-2.5,x,u,x,x,14.1µM*
Cc1ccc(S(=O)(=O)CCC(=O)NCCN2C(=O)S/C(=C\c3ccccc3)C2=O)cc1,-22.1,3.5%,-0.1%,i,50.1µM*,2.1%
FC(F)(F)c1nc(-c2cccs2)ncc1-c1nnnn1-c1ccc(Cl)cc1,-18.2,1.6%,0.2%,i,u,35.5µM*
COc1ccc(Cn2c(-c3ccc(OC)c(O)c3)nc3ccccc32)cc1O,-72.1*,-4.7%,-0.8%,i,-24.6%,x
COc1ccc(CCN2CC(C(=O)NCC(c3ccccc3)N(C)C)CC2=O)cc1OC (stereo not given),-89.8*,5.2%,x,i,4.6%,x
CC1(C)CC(=O)C2=C(C1)c1c(ccc3ccccc13)NC2c1cc([N+](=O)[O-])cc([N+](=O)[O-])c1O (stereo not given),-72.3*,-10.1%[15.4 µM],0.2%,i,31.6µM*,x
COc1ccc(C2c3c(n(C)c4ccccc34)C(=O)N2CC(=O)Nc2cc(Cl)ccc2C)cc1 (stereo not given),1.3,x,-1.6%,x,x,u
Brc1ccc(-c2nnc(-c3ccco3)o2)cc1,x,-14.2%,0.4%,i,7.9%,37.1%
COc1cccc(Oc2c(C)oc3c(CN4CCOCC4)c(O)ccc3c2=O)c1,5.2,1.9%,x,i,7.1%,3.8%
Cc1cc(NC(=O)Cn2c(=O)nc(-c3ccccc3F)c3cc(Cl)ccc32)ccc1Br,x,x,-2.2%,x,x,-9.4%
O=S(=O)(Nc1cccc(-c2ccc(N3CCCCCC3)nn2)c1)c1cccc(F)c1,11.3,6.0%,2.3%,x,u,-1.9%
